14 molecules from PubChem BioAssay AID1345085 (National Center for Advancing Translational Sciences (NCATS), 2018) can be followed below.

SMILES strings stand for the structures. Inconclusive results are not listed. Activity calls are given as the source filed them. Calls follow the shape of the dose curve; as a rule, active = well fitted cell-killing curve with a large enough effect; inconclusive = small, poorly fitted or top-dose-only effect, or effect the other way; inactive = no such curve, though single readings can be large or run the other way.
Potency is read from the fitted curve at half-maximal effect.

The test system of this assay is HeLa. In words: Confirmatory qHTS for gynecologic anti-cancer compounds from libraries of approved drugs and bioactive compounds. Also: nearly all actives have a fitted effect of over 55% in size. The note with it: gynecologic cancer cell panel viability, ATPlite luminescence, 48 h; series mostly up to 57.6 µM. A digest of the protocol:
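IC50 values derive from an ATPlite ATP-content luminescence assay following 48 h treatment at 37 C. Each compound ran as an 11-concentration, threefold series (57.5 uM to 0.977 nM); HEK 293T served as control line for selectivity index.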
Background: In qHTS, concentration-response curves come from the screen itself.
As to `CC[C@H](CC#N)OC(=O)N[C@@H](C)c1cccc(NC(=O)Nc2ccc(-c3cnco3)c(OC)c2)c1`, the Potency was 8.63 µM (active). As for `Cn1cnc([N+](=O)[O-])c1Sc1ncnc2nc[nH]c12`, the Potency was 4.85 µM (active). Regarding `CCCCc1nc2cc(/C=C/C(=O)NO)ccc2n1CCN(CC)CC`, the Potency is 1.72 µM (active). In the case of `CC(Oc1ccc2[nH]nc(/C=C/c3cnn(CCO)c3)c2c1)c1c(Cl)cncc1Cl` (centres undefined), the Potency is 0.172 µM (active).

With `COc1cc2c(Nc3ccc(NC(=O)c4ccccc4)cc3)ncnc2cc1OCCCN1CCOCC1`, the Potency is 21.7 µM (active). `COc1cc(N2CCC(N)CC2)ccc1Nc1ncc(Cl)c(-c2c[nH]c3ccccc23)n1`: the Potency is 0.544 µM (active). In the case of `COc1ccc(OC)c(-c2nnc3ccc(-c4ccc(OC)c(O[C@@H]5CCOC5)c4)nn23)c1` it was 5.44 µM (active); in that of `CNCc1ccc(-c2[nH]c3cc(F)cc4c3c2CCNC4=O)cc1`, “inactive”; in that of `CCN(CC)CCOc1ccc(/C(=C(\Cl)c2ccccc2)c2ccccc2)cc1`, 79.4 µM (active). With `CN(C)C1CCN(C(=O)c2ccc(NC(=O)Nc3nc(N4CCOCC4)nc(N4CCOCC4)n3)cc2)CC1`, the Potency was 0.769 µM (active).

Take `OC[C@H]1O[C@@H](n2cnc3c(=S)nc[nH]c32)[C@H](O)[C@@H]1O`: the Potency is 4.32 µM (active).

In the case of `COc1cc2c(c(OC)c1OC)-c1ccc(OC)c(=O)cc1[C@@H](NC(C)=O)CC2`, the Potency was 0.178 µM (active). Turning to `O=C(CCCCCCC(=O)Nc1ccccc1)NO`, the Potency was 3.43 µM (active). Consider `CN(c1nccc(=O)[nH]1)C1CCN(c2nc3ccccc3n2Cc2ccc(F)cc2)CC1`, for which the Potency result was “inactive”.
